Bioassay records deposited in PubChem by several laboratories.
In the library only some 3.8% were active in any assay of this set; here they are far more common.
H9c2 protect – protects H9c2 cardiomyocytes from peroxide injury. H2O2 injury protection, ATPLite, 2 h. protection from H2O2 cell death, % at 20 µM. 360,000 compounds, 0.63% hits;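 active = compounds giving at least 50% protection of heart cells from peroxide-induced death in the single-dose screen, raw or plate-pattern-corrected value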;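 note: 0% = DMSO wells with peroxide and 100% = DMSO wells without peroxide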
FAS-TE inh – inhibitors of human fatty acid synthase thioesterase domain | inhibition, % at 15 µM | 360,000 compounds, 0.67% hits | recombinant FAS-TE, OMFH fluorogenic substrate, fluorescence endpoint;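 active = compounds whose normalised, plate-corrected inhibition of enzyme fluorescence in the single-dose primary screen is 50% or more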;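 note: 0% = DMSO with enzyme and 100% = substrate without enzyme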
Mot1-301 SUMO – inhibitors of SUMOylation pathway: yeast Mot1-301 growth rescue; S. cerevisiae Mot1-301 growth rescue, ATP luminescence, 38.5C; percent above DMSO median, 100 means doubled; growth rescue, % at 18.8 µM; 320,000 compounds, 1% hits; AID 2716;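 active = every valid replicate shows activation above 250% relative to neutral control wells; inactive = the rest, any valid replicate at or below 250%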;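 note: OY570 slx delta 5 strain wells were the positive control but not used for scaling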
CR mimetic SO – lowers age-related superoxide in aged yeast cells | 330,000 compounds, 0.18% hits | S. cerevisiae aged cells, superoxide DHE fluorescence; hits give low values | superoxide response (% of plate mean), % at 10 µM | AID 2690;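 active = superoxide response under a set limit, about three screen SD below normal, cut at about 65% in these data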;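 note: yeast aged for seven days with compound at 30 °C before DHE staining; 100% = average MFI of all compound-treated wells on the plate with controls excluded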
MPTP block – blocks calcium-induced mitochondrial swelling; 360,000 compounds, 1.4% hits; isolated mouse mitochondria, Ca2+ swelling absorbance, 30 min; inhibition, % at 10 µM;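 active = inhibition of 50% or more, scaled per plate between neutral and stimulator controls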;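 note: 0% = DMSO wells given calcium and 100% = 1 mM EGTA wells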
aDG glyco up – increases alpha dystroglycan glycosylation; Pro5-aDG cells, alpha-DG glycosylation AlphaScreen (IIH6); 0% Pro5, 100% B10-LARGE cell signal; activation, % at 10 µM; 360,000 compounds, 0.22% hits; AID 624168;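 active = activation of at least 8% versus controls, or a plate z-score of at least 8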;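 note: Pro5 are CHO cells carrying HIG-tagged alpha-DG that lacks glycosylation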
Rh123 counter – membrane potential counter-screen of mitochondrial pore inhibitors | shares compounds with MPTP block | isolated mitochondria, Rhodamine 123 fluorescence | inhibition, % at 10 µM | 5,000 compounds, 78% hits | AID 624504; in the data active = inhibition above about 22%;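 note: 0% = DMSO vehicle and 100% = positive control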
MPTP swell DR – dose response confirmation of mitochondrial permeability transition pore inhibitors; 780 compounds, 58% hits; IC50, µM; isolated mitochondria swelling, absorbance; shares compounds with MPTP block; in the data active = IC50 below about 20 µM
MPTP cs DR – counter-screen for mitochondrial permeability transition pore inhibitors, dose response | IC50, µM | shares compounds with MPTP block | 780 compounds, 49% hits | isolated mitochondria counterscreen, fluorescence read-out; in the data active = IC50 below about 80 µM
* = called active by the depositor; i = inactive; / = no result given.

SMILES | H9c2 protect | FAS-TE inh | Mot1-301 SUMO | CR mimetic SO | MPTP block | aDG glyco up | Rh123 counter | others
Cc1ccc(C)c(NC(=O)C2C(c3ccccc3)C2(Cl)Cl)c1 (stereo not given) | -14 | 24 | 11 | 102 | 76* | 0 | 89*
COc1ccc(-c2nc3ccc(Cl)cn3c2CC(C)(C)C)cc1OC | -3 | 18 | / | / | 3 | 0 | /
Cc1cc2oc3ccc(NCCCn4ccnc4)cc3c(=O)c2cc1C | -20 | -16 | 0 | 108 | 58* | 1 | -2
CCOc1ccc(NC(=S)Nc2ccc(Br)cc2Cl)cc1 | -8 | 10 | 19 | 94 | 8 | 0 | /
CC1CCc2c(sc(NC(=S)NC(=O)c3ccccc3)c2C#N)C1 (stereo not given) | -14 | 1 | -13 | 109 | 66* | 0 | 70*
CN(Cc1ccccc1)C(=O)c1cccc(NC(=O)Cc2ccc(NC(=O)C3CCN(S(=O)(=O)c4cccc([N+](=O)[O-])c4)CC3)cc2)c1 | -11 | 37 | / | / | -1 | 0 | /
CC(C)Cn1c(N)c(C(=O)COC(=O)c2ccc(O)cc2O)c(=O)n(C)c1=O | -13 | 0 | -2 | 91 | -1 | 0 | /
N=c1oc2cc(O)ccc2cc1C(=O)Nc1ccc(Br)cc1 | -23 | 3 | 4 | 93 | 61* | 0 | 78*
COc1ccc(CN2CCN(C3CCC3)CC2CCO)c(C)c1C (stereo not given) | -3 | -6 | 345 | 109 | 0 | 0 | /
CCCN(C(=O)COC(=O)c1[nH]c(C)c(C(=O)OC)c1C)c1c(N)n(Cc2ccccc2)c(=O)[nH]c1=O | 9 | -1 | 23 | 106 | 60* | 0 | -19 | MPTP swell DR=>100;MPTP cs DR=>80
O=C(Cn1nnc(-c2ccccc2)n1)OCc1ccccc1 | -2 | 8 | 14 | 118 | 2 | 0 | /
COc1ccccc1N(C)S(=O)(=O)c1ccc(C(=O)OCC(=O)NCc2ccco2)cc1 | 4 | 2 | -4 | 102 | 51* | 0 | -1 | MPTP swell DR=>100;MPTP cs DR=>80
Cc1nn(C)c(C)c1NC(=O)Nc1ccc(Cl)c(Cl)c1 | -21 | 3 | 176 | 108 | 102* | 0 | 88*
Cn1c(=O)c2[nH]c(NN=Cc3ccccc3)nc2n(C)c1=O | 16 | -7 | / | / | -1 | 0 | /
NCCC1CN(C(=O)OCc2ccccc2)c2ccccc21 (stereo not given) | 2 | -9 | / | / | 2 | 0 | /
O=C(CC1CC2CCC1C2)N1CCN(S(=O)(=O)c2ccc(F)cc2)CC1 (stereo not given) | 1 | 2 | / | / | 1 | 0 | /
CCOC(=O)c1c(NC(=O)CSc2nc3ccccc3o2)sc(C(C)=O)c1C | -16 | 39 | 7 | 75 | 101* | 0 | 75*
CC(=O)N1CCN(C2c3cccc4cccc(c34)C2NS(=O)(=O)c2ccccc2)CC1 (stereo not given) | 2 | 4 | 9 | 113 | -1 | 0 | /
CC(C)c1nc(SCc2c(F)cccc2Cl)c2c(=O)n(C)c(=O)n(C)c2n1 | -18 | 31 | -13 | 84 | 94* | 0 | -6 | MPTP swell DR=>100;MPTP cs DR=>80
Cc1ccc(-c2cc(C(F)(F)F)c(C#N)c(SCC(=O)O)n2)cc1 | 1 | 21 | -9 | 108 | 1 | -1 | /
COc1ccc(CNC(=O)CN2C(=O)NC(C)(c3ccc(Cl)cc3)C2=O)cc1 (stereo not given) | -1 | 1 | 9 | 102 | 1 | 0 | /
CCOC(=O)Cn1cnc2c(cnn2-c2ccccc2)c1=O | 0 | 1 | 0 | 105 | 0 | 0 | /
c1ccc(CC2CCN(C3=Nc4cccc5cccc3c45)CC2)cc1 | -20 | 5 | 21 | 106 | 51* | 0 | 29*
Cc1cccc(NC(=S)NCCC(c2ccccc2)c2ccccc2)c1 | -8 | 29 | 3 | 99 | 87* | 0 | 100*
N=c1oc2cc(O)ccc2cc1C(=O)Nc1ccccn1 | / | / | -21 | 99 | / | / | /
SMILES | H9c2 protect | FAS-TE inh | Mot1-301 SUMO | CR mimetic SO | MPTP block | aDG glyco up | Rh123 counter | others
Clc1cccc(/C(Cc2nc3ccccc3[nH]2)=N\Nc2ccccc2)c1 | -11 | 21 | 29 | 99 | 97* | 0 | 62*
CN1/C(=C\C=C2/SC(=S)N(CC(=O)O)C2=O)C(C)(C)c2ccccc21 | -30 | -145 | -9 | 145 | 75* | 0 | 12
O=[N+]([O-])c1ccc(NC(=S)N2CCN(c3ccccc3)CC2)cc1 | -16 | 19 | -6 | 113 | 72* | 0 | 84*
CCCNC(=O)C1(C)CCCN(Cc2ccc(-c3ccccc3)o2)C1 (stereo not given) | -7 | 3 | / | / | 0 | 0 | /
O=C(NCc1ccccn1)Nc1ccc(Cl)c(Cl)c1 | 2 | 6 | -18 | 110 | 51* | 0 | 85*
Cc1ccc(S(=O)(=O)N2CCOCC2)cc1NC(=O)CN1C(=O)CN(C)C1=O | 11 | -3 | / | / | -1 | 0 | /
CCOC(=O)c1c(C)[nH]c(C(=O)N/N=C\c2ccccc2O)c1C | 25 | 7 | -3 | 88 | 69* | 1 | 66*
C=CC[n+]1ccc(/C=C2\C=Cc3cc(C)ccc3N2CC)c2ccccc21 | -28 | -4 | / | / | 102* | 0 | 76*
CCOc1ccccc1-c1cc(-c2ccc(OC)cc2)nc2c1c(=O)n(C)c(=O)n2C | -16 | 9 | -11 | 93 | 83* | 0 | 6 | MPTP swell DR=>100;MPTP cs DR=>80
CC(C)c1c(O)ccc2c1CC[C@H]1C(C)(C)CCC[C@]21C | -35 | 35 | / | / | 98* | 0 | 11 | MPTP swell DR=i;MPTP cs DR=16*
CCOc1ccccc1C(=O)NCC(=O)NNC(=O)c1csc(N2CCOCC2)n1 | -4 | -4 | / | / | 0 | 0 | /
CCS(=O)(=O)N1CCC(C(=O)NCc2cccnc2)CC1 | 3 | -3 | 24 | 107 | 1 | 0 | /
Cc1cc(C)c(C(=O)Nc2ccc(Br)c(C(F)(F)F)c2)c(C)c1 | -27 | 14 | -6 | 67 | 58* | 0 | 83*
Cc1cc(N/N=C/c2c(O)ccc3ccccc23)nc(-c2ccccc2O)n1 | 1 | 30 | 184 | 99 | 66* | 0 | 52*
Cc1cc(C)nc(SC2=CS(=O)(=O)c3ccccc32)n1 | 0 | -2 | -1 | 89 | 2 | 0 | /
CCc1c(C)sc(NC(=O)Cn2nc(C(F)(F)F)c3c2CCCC3)c1C#N | -14 | 6 | 260 | 88 | 65* | 0 | 77*
CC1CCc2c(C(=O)Nc3ccc(OC(F)(F)F)cc3)csc2C1 (stereo not given) | -14 | 24 | 8 | 111 | 95* | 1 | 29*
COc1ccc(NC(=O)CN(C)C(=O)CCCc2nc3ccccc3c(=O)[nH]2)cc1 | 31 | -5 | -10 | 90 | -1 | 0 | /
